Assay results reported in PubChem BioAssay (EPA / NIEHS).
Calls of active or inactive are those of the source. How the source made its calls: active means hit-call score of the fitted dose curve at least 0.9, where 1 is the maximum; inactive means score below 0.9.

Assays:
Conditions in all cases: mRNA level, 48 h; actives raise or lower the signal
[1] = read-out: JUN Transcription Factor, JUN (gene 3725); test: LTEA_HepaRG_JUN: Life Technologies and Expression Analysis (LTEA) Assay for JUN Transcription Factor using HepaRG (AID 2283513)
Outline: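 HepaRG cells, 48 h post-plating, exposed 48 h in serum-free induction medium to 8-point half-log series (top 100 uM, 0.5% DMSO), duplicate; mRNA by qRT-PCR (TaqMan, Fluidigm), normalized to ACTB/GAPDH/POLR2A; bidirectional fit vs DMSO.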

[2] = read-out: Lipase C (LIPC), LIPC (gene 3990); test: LTEA_HepaRG_LIPC: Life Technologies and Expression Analysis (LTEA) Assay for Lipase C (LIPC) using HepaRG (AID 2283514)
Outline: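 HepaRG cells, 48 h after plating, treated in duplicate for 48 h in serum-free induction medium over 8 half-log concentrations from 100 uM, 0.5% DMSO. LIPC mRNA by TaqMan qRT-PCR normalized to ACTB/GAPDH/POLR2A; bidirectional fit versus DMSO.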

[3] = read-out: Lipoprotein lipase (LPL), LPL (gene 4023); test: LTEA_HepaRG_LPL: Life Technologies and Expression Analysis (LTEA) Assay for Lipoprotein lipase (LPL) using HepaRG (AID 2283515)
Outline: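 Differentiated HepaRG cells, plated 48 h, then exposed 48 h in serum-free induction medium to 8 concentrations (top 100 uM, half-log steps) in 0.5% DMSO, duplicate. LPL mRNA measured by qRT-PCR, normalized to ACTB, GAPDH and POLR2A.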

[4] = read-out: MicroRNA 122 (MIR122), gene 406906; test: LTEA_HepaRG_MIR122: Life Technologies and Expression Analysis (LTEA) Assay for MicroRNA 122 (MIR122) using HepaRG (AID 2283516); further: the transcript read is the microRNA miR-122
Outline: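 Differentiated human HepaRG cells in serum-free induction medium exposed 48 h to 8 half-log concentrations from 100 uM in 0.5% DMSO, duplicate. MIR122 quantified by Fluidigm TaqMan qRT-PCR, normalised to ACTB, GAPDH, POLR2A; fold change fitted bidirectionally versus DMSO.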

[5] = read-out: matrix metalloproteinase-10 (MMP10), MMP10 (gene 4319); test: LTEA_HepaRG_MMP10: Life Technologies and Expression Analysis (LTEA) Assay for matrix metalloproteinase-10 (MMP10) using HepaRG (AID 2283517)
Outline: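 Differentiated HepaRG cells in serum-free induction medium exposed 48 h in duplicate to 8-point half-log series up to 100 uM in 0.5% DMSO. mRNA quantified by qRT-PCR, normalised to ACTB, GAPDH, POLR2A; bidirectional fit versus DMSO.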

[6] = read-out: MYC, MYC (gene 4609); test: LTEA_HepaRG_MYC: Life Technologies and Expression Analysis (LTEA) Assay for MYC using HepaRG (AID 2283518)
Outline: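 MYC transcript changes, up or down relative to 0.5% DMSO, from TaqMan qRT-PCR normalized to three housekeeping genes. Human HepaRG cultures received chemicals for 48 h at eight half-log concentrations up to 100 uM, in duplicate.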

[7] = read-out: matrix metalloproteinase-3 (MMP3), MMP3 (gene 4314); test: LTEA_HepaRG_MMP3: Life Technologies and Expression Analysis (LTEA) Assay for matrix metalloproteinase-3 (MMP3) using HepaRG (AID 2283519)
Outline: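 HepaRG cells (~100,000/well) in serum-free induction medium were dosed in duplicate for 48 h with an 8-point half-log series from 100 uM, 0.5% DMSO. MMP3 mRNA was quantified by Fluidigm TaqMan qRT-PCR, normalized to three housekeeping genes.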

[8] = read-out: Paternally Expressed 10 (PEG10), PEG10 (gene 23089); test: LTEA_HepaRG_PEG10: Life Technologies and Expression Analysis (LTEA) Assay for Paternally Expressed 10 (PEG10) using HepaRG (AID 2283520)
Outline: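 Differentiated HepaRG cells exposed 48 h in serum-free induction medium to eight half-log concentrations topping at 100 uM, 0.5% DMSO, in duplicate. PEG10 mRNA quantified by TaqMan qRT-PCR, normalized to ACTB, GAPDH and POLR2A; bidirectional fit versus DMSO.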

[9] = read-out: Nuclear factor NF-kappa-B p105 subunit (Homo sapiens) (UniProt P19838); test: LTEA_HepaRG_NFKB1: Life Technologies and Expression Analysis (LTEA) Assay for Nuclear Factor Kappa B Subunit 1 (NFKB1) using HepaRG (AID 2283521);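 further: TaqMan qRT-PCR transcript normalised to ACTB GAPDH and POLR2A housekeeping genes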
Outline: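 Human HepaRG cells receive eight half-log concentrations, highest 100 uM, for 48 h. NFKB1 expression is then quantified by qRT-PCR and analysed for up- or down-regulation relative to 0.5% DMSO vehicle.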

[10] = read-out: Protein phosphatase 2A (PPP2R4), PTPA (gene 5524); test: LTEA_HepaRG_PPP2R4: Life Technologies and Expression Analysis (LTEA) Assay for Protein phosphatase 2A (PPP2R4) using HepaRG (AID 2283522)
Outline: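 Differentiated human HepaRG cells in serum-free induction medium were exposed 48 h to 8 concentrations (top 100 µM, half-log steps, duplicate) in 0.5% DMSO. PPP2R4 mRNA was measured by TaqMan qRT-PCR, normalised to ACTB, GAPDH and POLR2A, and fitted bidirectionally versus DMSO.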

[11] = read-out: Phosphatase and tensin (PTEN), PTEN (gene 5728); test: LTEA_HepaRG_PTEN: Life Technologies and Expression Analysis (LTEA) Assay for Phosphatase and tensin (PTEN) using HepaRG (AID 2283523)
Outline: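 HepaRG cells, 48 h after plating, exposed in duplicate for 48 h in serum-free induction medium to 8 half-log concentrations up to 100 uM (0.5% DMSO). PTEN mRNA by qRT-PCR, normalized to ACTB, GAPDH, POLR2A; bidirectional fit versus DMSO.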

[12] = read-out: solute carrier (SLC22A1), SLC22A1 (gene 6580); test: LTEA_HepaRG_SLC22A1: Life Technologies and Expression Analysis (LTEA) Assay for solute carrier (SLC22A1) using HepaRG (AID 2283524)
Outline: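 Differentiated human HepaRG cells in serum-free induction medium, exposed 48 h in duplicate to 8-point half-log series from 100 µM top in 0.5% DMSO. SLC22A1 mRNA by TaqMan qRT-PCR normalized to ACTB, GAPDH, POLR2A; bidirectional fit versus DMSO.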

[13] = read-out: Pyruvate Dehydrogenase Kinase 4 (PDK4), PDK4 (gene 5166); test: LTEA_HepaRG_PDK4: Life Technologies and Expression Analysis (LTEA) Assay for Pyruvate Dehydrogenase Kinase 4 (PDK4) using HepaRG (AID 2283525)
Outline: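 HepaRG cells plated 48 h, then switched to serum-free induction medium and exposed in duplicate for 48 h to 8 half-log concentrations from 100 uM in 0.5% DMSO. PDK4 mRNA measured by qRT-PCR, normalized to ACTB, GAPDH and POLR2A; bidirectional fit versus DMSO.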

[14] = read-out: NAD(P)H dehydrogenase [quinone] 1 (NQO1), NQO1 (gene 1728); test: LTEA_HepaRG_NQO1: Life Technologies and Expression Analysis (LTEA) Assay for NAD(P)H dehydrogenase [quinone] 1 (NQO1) using HepaRG (AID 2283526)
Outline: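 Differentiated human HepaRG cells in serum-free induction medium, dosed in duplicate for 48 h at 8 half-log concentrations up to 100 uM in 0.5% DMSO. NQO1 mRNA by qRT-PCR normalized to ACTB, GAPDH, POLR2A; bidirectional fit versus DMSO baseline.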

[15] = read-out: Nuclear factor erythroid 2-related factor 2 (Homo sapiens) (UniProt Q16236); test: LTEA_HepaRG_NFE2L2: Life Technologies and Expression Analysis (LTEA) Assay for Nuclear factor erythroid 2-related factor 2 (NFE2L2) Transcription Factor using HepaRG (AID 2283527);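 further: TaqMan qRT-PCR transcript level normalised to ACTB GAPDH and POLR2A housekeeping genes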
Outline: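 Differentiated human HepaRG cells, serum-free induction medium, exposed 48 h in duplicate to eight half-log concentrations up to 100 uM in 0.5% DMSO. NFE2L2 mRNA by Fluidigm TaqMan qRT-PCR, normalised to ACTB, GAPDH, POLR2A; bidirectional change versus DMSO.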

[16] = read-out: succinate dehydrogenase complex iron sulfur subunit B (SDHB), SDHB (gene 6390); test: LTEA_HepaRG_SDHB: Life Technologies and Expression Analysis (LTEA) Assay for succinate dehydrogenase complex iron sulfur subunit B (SDHB) using HepaRG (AID 2283528)
Outline: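 A human HepaRG culture in serum-free induction medium received test chemicals for 48 h over an eight-point range capped at 100 uM. SDHB expression change was quantified by qRT-PCR.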

[17] = read-out: Signal transducer and activator of transcription 3 (Homo sapiens) (UniProt P40763); test: LTEA_HepaRG_STAT3: Life Technologies and Expression Analysis (LTEA) Assay for Signal transducer and activator of transcription (STAT3) using HepaRG (AID 2283529)
Outline: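 Differentiated HepaRG cells, serum-free induction medium, dosed 48 h in duplicate, 8 half-log concentrations from 100 uM in 0.5% DMSO. STAT3 mRNA by qRT-PCR, normalised to ACTB, GAPDH, POLR2A; bidirectional fit versus DMSO.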

[18] = read-out: solute carrier (SLCO1B1), SLCO1B1 (gene 10599); test: LTEA_HepaRG_SLCO1B1: Life Technologies and Expression Analysis (LTEA) Assay for solute carrier (SLCO1B1) using HepaRG (AID 2283530)
Outline: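 SLCO1B1 transcript levels were quantified by TaqMan qRT-PCR using three housekeeping genes for normalization. This followed 48 h chemical exposure (100 uM top, half-log, 8 points, 0.5% DMSO) of HepaRG liver cells, with gain or loss fitted relative to DMSO.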

[19] = read-out: Transforming Growth Factor (TGFA), TGFA (gene 7039); test: LTEA_HepaRG_TGFA: Life Technologies and Expression Analysis (LTEA) Assay for Transforming Growth Factor (TGFA) using HepaRG (AID 2283532)
Outline: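 Differentiated HepaRG cells exposed 48 hours in serum-free induction medium, 0.5% DMSO vehicle, 8-point half-log series from 100 uM, in duplicate. TGFA mRNA by TaqMan qRT-PCR, normalised to ACTB, GAPDH, POLR2A; bidirectional fit versus DMSO.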

[20] = read-out: sulfotransferase 2A1 (SULT2A1), SULT2A1 (gene 6822); test: LTEA_HepaRG_SULT2A1: Life Technologies and Expression Analysis (LTEA) Assay for sulfotransferase 2A1 (SULT2A1) using HepaRG (AID 2283531)
Outline: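 Expression change of SULT2A1, by qRT-PCR with three housekeeping-gene normalization, was scored bidirectionally versus DMSO. Cells: differentiated HepaRG, dosed in duplicate for 48 h across 8 points, highest 100 µM, half-log dilution, 0.5% DMSO.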

Measured: outcome

Nuclear factor NF-kappa-B p105 subunit (Homo sapiens), sequence (P19838 whole entry, looked up): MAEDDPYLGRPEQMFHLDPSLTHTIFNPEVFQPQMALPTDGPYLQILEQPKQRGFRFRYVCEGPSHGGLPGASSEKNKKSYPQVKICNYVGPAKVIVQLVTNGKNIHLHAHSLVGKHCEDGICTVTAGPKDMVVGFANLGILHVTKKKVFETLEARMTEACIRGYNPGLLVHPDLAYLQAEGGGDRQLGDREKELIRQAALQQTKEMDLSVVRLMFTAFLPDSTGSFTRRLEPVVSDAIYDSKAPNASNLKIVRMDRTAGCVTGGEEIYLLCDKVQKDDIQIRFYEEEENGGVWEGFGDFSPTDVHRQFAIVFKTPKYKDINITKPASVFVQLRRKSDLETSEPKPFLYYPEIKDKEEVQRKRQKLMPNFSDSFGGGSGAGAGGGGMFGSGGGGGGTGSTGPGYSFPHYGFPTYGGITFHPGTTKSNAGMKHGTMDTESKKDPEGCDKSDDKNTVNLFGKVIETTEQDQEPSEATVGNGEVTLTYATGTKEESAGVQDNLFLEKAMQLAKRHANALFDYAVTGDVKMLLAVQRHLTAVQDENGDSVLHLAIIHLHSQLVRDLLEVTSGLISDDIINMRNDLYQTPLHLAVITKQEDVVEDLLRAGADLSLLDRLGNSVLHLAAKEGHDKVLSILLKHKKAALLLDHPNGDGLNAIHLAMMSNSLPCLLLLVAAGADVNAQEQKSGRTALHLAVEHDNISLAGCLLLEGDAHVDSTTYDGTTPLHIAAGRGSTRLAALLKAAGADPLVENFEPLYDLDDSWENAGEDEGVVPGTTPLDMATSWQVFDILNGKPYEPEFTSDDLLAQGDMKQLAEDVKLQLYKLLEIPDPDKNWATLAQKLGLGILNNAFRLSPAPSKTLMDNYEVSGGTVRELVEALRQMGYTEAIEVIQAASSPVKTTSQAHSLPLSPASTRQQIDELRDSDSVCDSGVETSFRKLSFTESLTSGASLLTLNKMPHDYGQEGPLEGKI
Nuclear factor erythroid 2-related factor 2 (Homo sapiens), sequence (Q16236 whole entry, looked up): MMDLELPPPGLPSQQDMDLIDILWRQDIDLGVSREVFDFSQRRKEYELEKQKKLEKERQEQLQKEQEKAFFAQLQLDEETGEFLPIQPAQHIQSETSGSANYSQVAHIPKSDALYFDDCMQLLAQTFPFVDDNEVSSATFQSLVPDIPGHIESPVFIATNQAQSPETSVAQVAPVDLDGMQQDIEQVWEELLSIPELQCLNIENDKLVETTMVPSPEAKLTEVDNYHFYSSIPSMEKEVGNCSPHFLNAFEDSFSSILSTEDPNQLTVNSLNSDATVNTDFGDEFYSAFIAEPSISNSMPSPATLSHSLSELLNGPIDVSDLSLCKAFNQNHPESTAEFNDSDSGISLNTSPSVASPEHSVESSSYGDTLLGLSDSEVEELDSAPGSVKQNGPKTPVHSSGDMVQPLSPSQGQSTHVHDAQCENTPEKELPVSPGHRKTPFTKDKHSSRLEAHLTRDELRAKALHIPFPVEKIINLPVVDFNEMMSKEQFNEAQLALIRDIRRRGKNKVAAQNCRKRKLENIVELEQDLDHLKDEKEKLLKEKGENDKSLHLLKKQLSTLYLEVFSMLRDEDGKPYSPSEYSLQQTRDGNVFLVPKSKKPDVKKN
Signal transducer and activator of transcription 3 (Homo sapiens), sequence (P40763 whole entry, looked up): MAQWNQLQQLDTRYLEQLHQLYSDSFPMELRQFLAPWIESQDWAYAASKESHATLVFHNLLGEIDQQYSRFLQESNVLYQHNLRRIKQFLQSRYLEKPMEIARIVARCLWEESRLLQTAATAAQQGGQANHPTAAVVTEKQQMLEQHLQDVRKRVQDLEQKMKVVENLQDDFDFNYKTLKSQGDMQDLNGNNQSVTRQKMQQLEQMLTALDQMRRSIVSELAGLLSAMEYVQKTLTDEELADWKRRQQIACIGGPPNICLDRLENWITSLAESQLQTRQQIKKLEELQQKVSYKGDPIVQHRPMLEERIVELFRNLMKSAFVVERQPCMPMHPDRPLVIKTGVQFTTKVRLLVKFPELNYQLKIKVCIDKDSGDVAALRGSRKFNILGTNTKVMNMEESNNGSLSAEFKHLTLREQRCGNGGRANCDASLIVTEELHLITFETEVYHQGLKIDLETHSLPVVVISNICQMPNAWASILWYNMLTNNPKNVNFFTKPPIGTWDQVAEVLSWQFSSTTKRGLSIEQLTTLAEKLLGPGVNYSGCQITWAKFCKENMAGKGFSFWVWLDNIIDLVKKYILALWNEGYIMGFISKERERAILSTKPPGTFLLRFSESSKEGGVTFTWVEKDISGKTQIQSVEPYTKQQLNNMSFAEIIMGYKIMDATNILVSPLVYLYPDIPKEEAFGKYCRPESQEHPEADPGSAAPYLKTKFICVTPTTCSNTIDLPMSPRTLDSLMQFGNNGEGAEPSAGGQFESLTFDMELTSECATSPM

Nc1nc2ncc(CNc3ccc(C(=O)N[C@@H](CCC(=O)O)C(=O)O)cc3)nc2c(=O)[nH]1
not listed: [20]
inactive: all other assays above

Clc1nc(Cl)c(Cl)c(Cl)c1Cl
inactive: all assays above

COCCOCCOCCOC
inactive: all assays above
